Source: PubChem (National Center for Advancing Translational Sciences (NCATS))
GLP1R inv ag: qHTS of GLP-1 Receptor Inverse Agonists (Inhibition Mode); Potency, µM (titrated, usually from 38.3 µM), inactives show at the top dose activity change, negative = inhibition, actives largely listed as inhibitors; Glucagon-like peptide 1 receptor (Homo sapiens), P43220; 410,000 compounds, 1.6% hits; HEK293 GLP-1R CRE-luciferase, luminescence, 24 h; GLP-1R form is constitutively active; further: potency means the concentration at half of the fitted maximal effect; on the % scale 0 is the no-effect control and ±100 the full control effect; nearly all actives have a fitted effect of over 55% in size
Target sequence (P43220 whole entry, looked up): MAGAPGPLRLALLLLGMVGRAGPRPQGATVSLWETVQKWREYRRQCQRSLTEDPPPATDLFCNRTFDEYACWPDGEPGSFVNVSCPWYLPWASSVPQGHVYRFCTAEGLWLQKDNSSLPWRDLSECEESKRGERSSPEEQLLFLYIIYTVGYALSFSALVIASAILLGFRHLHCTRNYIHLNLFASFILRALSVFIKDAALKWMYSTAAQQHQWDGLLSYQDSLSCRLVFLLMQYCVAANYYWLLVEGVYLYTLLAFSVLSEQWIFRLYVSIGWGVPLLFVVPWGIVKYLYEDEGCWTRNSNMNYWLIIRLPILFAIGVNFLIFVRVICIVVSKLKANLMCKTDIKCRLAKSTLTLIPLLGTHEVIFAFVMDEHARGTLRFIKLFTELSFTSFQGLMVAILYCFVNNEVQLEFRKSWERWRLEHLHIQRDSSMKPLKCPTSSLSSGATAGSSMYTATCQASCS
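Assay principle: reduced luminescence from a cAMP-responsive reporter in HEK293 cells co-expressing a constitutively active GLP-1R. Conditions: 24 hr compound incubation, 37 deg C, 5% CO2.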
miR-21 reporter: qHTS Assay for Modulators of miRNAs and/orActivators of miR-21; HeLa miR-21 FLuc reporter, luciferase, 48 h; Potency, µM (doses to about 38.3 µM), for the others: at the top dose activity change, positive = activation, usual class: activators; 340,000 tested, under 10 active; AID 2288, 2010;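 further: % of control where 0% means no effect; miR-21 action dims this reporter so a rising signal means less miR-21 action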
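HeLa cells stably expressing CMV-driven firefly luciferase with a downstream miR-21 binding sequence, endogenously expressing miR-21, were treated with titrations (up to about 40uM final) for 48 hours at 37 degree Celsius. Luciferase luminescence was read after lysis.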
Pin1 inh: qHTS Assay to Find Inhibitors of Pin1 | Peptidyl-prolyl cis-trans isomerase NIMA-interacting 1 (Homo sapiens), Q13526 | Pin1 FP peptide displacement, HiFluor488, 10 min | Potency, µM (highest dose often 115 µM), inactives show at the top dose activity, negative = inhibition, usual class: inhibitors | 390,000 compounds, 0.009% hits; active means well fitted inhibition curve with a large enough effect in the polarisation, with a control signal flat, not every such curve was filed as active; inconclusive means small, poorly fitted or top-dose-only effect, or effect the other way, or a change in a side signal; inactive means no such curve, though single readings can be large or run the other way; the % refers to the polarisation; further: potency means the concentration at half of the fitted maximal effect; on the % scale 0 is the no-effect control and ±100 the full control effect
Target sequence (Q13526 whole entry, looked up): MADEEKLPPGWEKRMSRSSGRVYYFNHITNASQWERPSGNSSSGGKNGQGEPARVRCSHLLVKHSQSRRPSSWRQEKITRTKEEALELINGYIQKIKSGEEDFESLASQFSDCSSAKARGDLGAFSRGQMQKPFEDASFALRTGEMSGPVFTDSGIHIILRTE
HEK293 tox: qHTS of GLP-1 Receptor Inverse Agonists: Cytotox Screen; 410,000 compounds, 0.13% hits; HEK293 cAMP-luciferase reporter cells, luminescence, 24 h; Potency, µM (doses to about 38.3 µM), inactives show at the top dose activity change, negative = inhibition, hits mostly inhibitors; AID 624418, 2012;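 further: loss of luciferase light is scored as toxicity; potency means the concentration at half of the fitted maximal effect; on the % scale 0 is the no-effect control and ±100 the full control effect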
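To flag toxic compounds, the library was rerun on cells for 24 hr at 37 deg C and 5% CO2. Viability-linked luminescence was captured 12 min after adding luciferase detection reagent.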
GLP1R ag: qHTS of GLP-1 Receptor Agonists | Glucagon-like peptide 1 receptor (Homo sapiens), P43220 | HEK293 GLP-1R CRE-luciferase, luminescence, 4-6 h; cells express a hypersensitive GLP-1R form | Potency, µM (highest dose often 45.6 µM), without a hit: top-dose activation, actives largely listed as activators | 380,000 compounds, 0.007% hits; further: potency means the concentration at half of the fitted maximal effect; % of control where 0% means no effect
PTHR1 ag: qHTS for PTHR1 Agonists: Primary Screen | AID 743266, 2014 | HEK293 GP2 PTHR1 cells, GloSensor cAMP luminescence, 1 h | Potency, µM (series often up to 115 µM), without a hit: at the top dose activation, actives largely listed as activators | 410,000 compounds, 0.075% hits | Parathyroid hormone/parathyroid hormone-related peptide receptor (Homo sapiens), Q03431; further: potency means the concentration at half of the fitted maximal effect; nearly all actives have a fitted effect of over 55% in size
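HEK-293-derived GP2 cells expressing PTHR1 and a GloSensor cAMP reporter, 3,000/well, plated overnight, given luciferin plus IBMX (each 0.5 mM as added) for 1 h at 37 °C, then compound for 1 h at 37 °C. Luminescence was read after 15 min at room temperature.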
* = called active by the depositor; i = inactive; ? = inconclusive; . = no result given; [ ] = dose if it differs, or a comment. Shown are actives, neighbours in structure and some others; about 1.7% of the full set was active somewhere. Unless noted, the call rests on the fitted dose curve; in most records, active means well fitted curve in the direction sought with a large enough effect; inconclusive means small, poorly fitted or top-dose-only effect, or another doubt; inactive means no such curve, though single readings can be large; an effect the other way counts as inactive or inconclusive.

SMILES	GLP1R inv ag	miR-21 reporter	Pin1 inh	HEK293 tox	GLP1R ag	PTHR1 ag
O=C(OCc1cc(=O)n2nc(C3CC3)sc2n1)c1ccc(NC(=O)c2ccccc2Cl)cc1	-8%	?	?	-3%	.	-94%
CS(=O)(=O)c1ccc(C2=C(CNC(=O)c3ccc([N+](=O)[O-])cc3)[C@H]3CC[C@@H](C2)N3CCOc2ccccc2)cc1	10µM*	.	.	?	-4%	-20%
CCOC(=O)C(O)(c1ccc(NC(=O)c2ccc(Cl)c(Cl)c2)cc1)C(F)(F)F (stereo not drawn)	5µM*	7%	?	-19%	1%	-15%
CCCOc1ccc(C(=O)Nc2ccc(-c3cc4ccccc4oc3=O)c(C)c2)cc1	?	17%	11%	-13%	.	-56%
COc1ccc(CCNC(=O)COC(=O)Cc2ccccc2)cc1	1%	-1%	-8%	-3%	3%	i
FC(F)Oc1ccc(NC(=S)NNc2ccnc3cc(Cl)ccc23)cc1	?	-1%	?	?	2%	-24%
Clc1ccc2c(c1)C(OC1CN3CCC1CC3)c1ccccc1CS2 (stereo not drawn)	2.8µM*	?	0%	?	-20%	-8%
Cn1c(O)c(/C=N/Nc2ccccc2)c(=O)n(C)c1=O	10µM*	6%	5%	?	9%	i
CCOC(=O)C1(CCc2ccccc2)CCN(Cc2cccc3cnccc23)CC1	?	-3%	1%	10%	6%	-33%
CS(=O)(=O)c1ccc(C2=C(CNC(=O)c3ccncc3)[C@H]3CC[C@@H](C2)N3CCOc2ccccc2)cc1	-11%	.	.	-7%	-1%	-52%
CC1CCC(C(C)C)C(OC(=O)Cn2c(-c3ccccc3)[n+](C)c3ccccc32)C1 (stereo not drawn)	?	?	5%	8.9µM*	-3%	-32%
Cc1[nH]c2ccccc2c1P(=S)(c1ccccc1)c1ccccc1	.	.	-2%	.	.	.
O=C(COC(=O)Cc1ccccc1)Nc1cc(S(=O)(=O)N2CCOCC2)ccc1N1CCCC1	27%	-6%	1%	-1%	-3%	i
CC(C)OCCCNC(=O)c1c(N)n(Cc2cccs2)c2nc3ccccc3nc12	11µM*	22%	?	246%	-10%	-25%[57.5 µM]
CCC1C(c2ccccc2)N(C)C(c2ccccc2)CC1(O)c1ccccc1 (stereo not drawn)	2.5µM*	14%	2%	?	0%	-14%
Oc1ccc(Cl)cc1	4%	.	-11%	5%	-3%	-15%
C[C@@H]1CN([C@@H](C)CO)S(=O)(=O)c2ccc(Br)cc2O[C@H]1CN(C)C(=O)Nc1ccc(C(F)(F)F)cc1	7.9µM*	.	.	-8%	0%	i
CN1C(=O)c2ccccc2Sc2ccc(NC(=O)c3ccc(C(F)(F)F)cc3)cc21	7%	?	3%	-3%	.	-28%
CCOc1cc(/C=C2\SC(=S)N(NC(=O)c3cccnc3)C2=O)ccc1O	4%	6%	?	11µM*	2%	i
CCOP(=O)(OCC)C(NC(=O)Nc1ccc(C)c(Cl)c1)c1ccccc1 (stereo not drawn)	?	-6%	0%	-5%	10%	-4%
CC(C)CCn1c(N)c(C(=O)NCc2cccs2)c2nc3ccccc3nc21	0%	22%	-2%	18%	1%	-20%
CC(C)CCOP(=O)(c1ccc(N(C)C)cc1)C(O)c1ccc(C(C)C)cc1 (stereo not drawn)	?	16%	-3%	-21%	8%	-48%
COC(=O)C1=C(C)N(Cc2ccccc2)C(=NCc2cccc(C(F)(F)F)c2)N[C@H]1c1cccc(F)c1	?	?	?	22µM*	-21%	-14%
Oc1ccc(Cl)cc1Sc1cc(Cl)ccc1O	10µM*	.	3%	-11%	4%	-24%
O=C(CN1c2ccccc2Sc2ccccc21)NNC(=O)Nc1ccc(Cl)cc1	1.4µM*	21%	7%	?	-39%	-31%
SMILES	GLP1R inv ag	miR-21 reporter	Pin1 inh	HEK293 tox	GLP1R ag	PTHR1 ag
Cc1nc2c(=O)n(C)c(=O)nc-2n(C)n1	346%	?	?	2µM*	-27%	-31%
CC1Oc2cc3c(-c4c(O)cc(O)c5c(O)c6c(cc45)OC(C)C(C)C6=O)c(O)cc(O)c3c(O)c2C(=O)C1C (stereo not drawn)	13µM*	?	?	?	0%	-2%
O=C(NCC1=C(c2cccc3ccccc23)C[C@@H]2CC[C@H]1N2Cc1ccco1)c1ccc([N+](=O)[O-])cc1	3.5µM*	.	.	-28%	-5%	22%
CCOP(=O)(OCC)C(NC(=O)Nc1ccc(Cl)c(Cl)c1)c1ccccc1 (stereo not drawn)	8.9µM*	?	-2%	-9%	1%	-12%
c1ccc(COc2ncnc3c2ncn3CCCN2CCN(Cc3cccc4ccccc34)CC2)cc1	3.5µM*	.	.	?	-7%	-29%
O=S(=O)(c1ccc(Cl)c(NC(=S)N/N=C/c2ccc(O)cc2)c1)N1CCOCC1	?	-1%	5%	10µM*	-60%	-96%
CN1CCC2(CC1)c1ccccc1-c1ccccc12	11µM*	.	3%	?	-4%	-21%
CCCCN1CCC(O)(c2ccccc2)C(C(=O)c2ccccc2)C1 (stereo not drawn)	10%	-4%	-2%	1%	-6%	-1%[57.5 µM]
COc1ccc(CCNC(=O)N2c3ccccc3Sc3ccccc32)cc1	7.9µM*	.	5%	-18%	7%	-32%[57.5 µM]
CC(C)CCOP(=O)(c1ccc(N(C)C)cc1)C(O)c1ccc(Cl)cc1Cl (stereo not drawn)	6.3µM*	28%	-3%	?	6%	i
COc1cc(/C=C2\SC(=S)N(NC(=O)c3cccc(O)c3)C2=O)ccc1O	4%	-9%	?	?	15%	i
Cn1c(O)c(C=Nc2ccccc2)c(=O)n(C)c1=O	-11%	-2%	1%	-2%	2%	i
CC(C)(C)NC(=O)N1c2ccccc2Sc2ccccc21	?	8%	4%	-15%	15%	-18%
CC1=Nc2cc(C(=O)NCCc3ccc(Cl)cc3)ccc2Sc2ccc(C)cc21	?	21%	31%	?	.	-56%
